Assay [1] deals with Progesterone receptor (Homo sapiens) (UniProt P06401). Nature of the assay: qHTS assay to identify small molecule agonists of the progesterone receptor (PR) signaling pathway (AID 1346784; calls by dose curve; further: nearly all actives have a fitted effect of over 30% in size). The procedure, abridged: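 Fluorescence from LiveBLAzer B/G FRET substrate cleavage (2 hr, RT) reported PR activation in PR-UAS-bla HEK 293T cells treated 16 hr at 37C/5% CO2 with compounds; medium contained 2% charcoal-stripped FBS.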
Sequence of Progesterone receptor (Homo sapiens) (P06401 whole entry, looked up): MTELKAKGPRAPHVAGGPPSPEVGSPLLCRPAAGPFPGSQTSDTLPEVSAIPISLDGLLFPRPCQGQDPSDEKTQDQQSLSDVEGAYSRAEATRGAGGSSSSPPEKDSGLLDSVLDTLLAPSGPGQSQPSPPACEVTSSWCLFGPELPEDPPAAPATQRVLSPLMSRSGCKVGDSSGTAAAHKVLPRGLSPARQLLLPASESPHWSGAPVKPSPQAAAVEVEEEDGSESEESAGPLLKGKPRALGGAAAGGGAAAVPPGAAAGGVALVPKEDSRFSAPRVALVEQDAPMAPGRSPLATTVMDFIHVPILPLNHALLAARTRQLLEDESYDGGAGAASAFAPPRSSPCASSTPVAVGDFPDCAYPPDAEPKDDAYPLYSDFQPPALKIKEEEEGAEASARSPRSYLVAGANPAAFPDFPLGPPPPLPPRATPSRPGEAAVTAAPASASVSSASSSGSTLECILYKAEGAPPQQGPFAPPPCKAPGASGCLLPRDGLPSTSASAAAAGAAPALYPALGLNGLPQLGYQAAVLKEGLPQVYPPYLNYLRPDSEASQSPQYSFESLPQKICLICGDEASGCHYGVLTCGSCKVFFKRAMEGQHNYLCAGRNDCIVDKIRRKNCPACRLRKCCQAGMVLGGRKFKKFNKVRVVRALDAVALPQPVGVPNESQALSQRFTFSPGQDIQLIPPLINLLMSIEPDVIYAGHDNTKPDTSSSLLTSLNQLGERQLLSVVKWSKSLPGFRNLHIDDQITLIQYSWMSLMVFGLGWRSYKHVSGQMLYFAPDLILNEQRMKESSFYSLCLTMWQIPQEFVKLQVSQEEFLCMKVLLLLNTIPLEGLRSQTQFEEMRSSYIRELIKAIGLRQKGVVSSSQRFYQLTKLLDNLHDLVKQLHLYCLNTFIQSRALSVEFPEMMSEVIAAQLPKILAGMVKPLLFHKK
A general note: In qHTS, concentration-response curves come from the screen itself.

The target is the same in assay [2]. Nature of the assay: qHTS assay to identify small molecule antagonists of the progesterone receptor (PR) signaling pathway (AID 1346795; active means well fitted inhibition curve with a large enough effect in the signal ratio in the repeat runs, not every such curve was filed as active; the % refers to the signal ratio). The procedure, abridged: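 Fluorescence intensity measured 2 hr after adding beta-lactamase FRET substrate to PR-UAS-bla HEK293T cells that had been co-treated 16 hr with compound and 1 nM R5020 (final concentration) in 2% charcoal-stripped FBS.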

Assay [3] is described as follows: qHTS assay to identify small molecule antagonists of the progesterone receptor (PR) signaling pathway - cell viability counter screen (AID 1346798). Further: series mostly up to about 92 µM; nearly all actives have a fitted effect of over 50% in size. Summed up:
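CellTiter-Glo luminescence; PR-UAS-bla HEK293T, 3,000 cells/well; compound + R5020, 16 hr, 37C/5% CO2; 30 min RT before read.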

A short description of assay [4]: qHTS assay to identify small molecule agonists of the progesterone receptor (PR) signaling pathway - cell viability counter screen (AID 1346799; calls by dose curve; further: nearly all actives have a fitted effect of over 45% in size). The procedure, abridged: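 In parallel with the beta-lactamase readout, cytotoxicity toward PR-UAS-bla HEK293T cells was measured by CellTiter-Glo luminescence following 16 hr compound incubation in 2% charcoal-stripped FBS medium.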

Assay [5] in a line: qHTS assay to identify small molecule antagonists of the TGF-beta/Smad signaling pathway - cell viability counter screen (AID 1346824). Further: nearly all actives have a fitted effect of over 50% in size. Summed up:
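SBE-bla HEK 293T cells were plated overnight at 37 C, then given compounds in DMSO plus TGF-beta1 (added as 0.25 ng/mL solution) for 5 hr. After the bla read, CellTiter-Glo was added to the same wells and luminescence read after 30 min at room temperature.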

Assay [6] in a line: qHTS assay to identify small molecule agonists of the TGF-beta/Smad signaling pathway - cell viability counter screen (AID 1346829). Further: top concentration of the series differs between compounds; nearly all actives have a fitted effect of over 45% in size. The procedure, abridged: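 CellTiter-Glo luminescence readout; SBE-bla HEK 293T cells, overnight plating, compound 5 hr at 37 C/5% CO2, then bla substrate 2 hr RT, then CellTiter-Glo 30 min RT.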
Assay [7] can be described thus: qHTS assay to identify small molecule agonists of the TGF-beta/Smad signaling pathway (AID 1346859; active means well fitted activation curve with a large enough effect in the signal ratio in the repeat runs, not every such curve was filed as active; the % refers to the signal ratio; further: series mostly up to about 77 µM). Summed up: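 After overnight seeding, SBE-bla HEK 293T cells are dosed with compounds in DMSO and kept 5 hr at 37 C, 5% CO2. LiveBLAzer-type FRET substrate is then applied for 2 hr at room temperature.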
Assay [8] can be described thus: Human pregnane X receptor (PXR) small molecule agonists, qHTS cell viability counter screen (AID 1346977). Further: nearly all actives have a fitted effect of over 50% in size. Further: potency means the concentration at half of the fitted maximal effect. The procedure, abridged:
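Viability counter screen: CellTiter-Fluor signal in PXR-Luc HepG2 cells, 24hr compound exposure, 37C, 5% CO2.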

Assay [9] can be described thus: Caspase-3/7 induction in CHO-K1 cells by small molecules, qHTS cell viability counter screen (AID 1346979). Further: nearly all actives have a fitted effect of over 35% in size. Further: potency means the concentration at half of the fitted maximal effect. Summed up: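 Viability readout by fluorescence (CellTiter-Fluor) on wild-type CHO-K1 cells exposed for 16hr at 37C and 5% CO2 to compounds delivered in DMSO; reagent incubated 1hr before reading.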
Assay [10] in a line: Caspase-3/7 induction in CHO-K1 cells by small molecules, qHTS assay (AID 1346980). Further: nearly all actives have a fitted effect of over 15% in size. The procedure, abridged:
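Wild-type cells were seeded at 1,500 per well and settled 5 hr at 37 C, 5% CO2, then exposed to DMSO-dissolved compounds for 17 hr. Caspase-Glo 3/7 reagent was added, and luminescence was read after 30min at room temperature.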

A short description of assay [11]: Caspase-3/7 induction in HepG2 cells by small molecules, qHTS cell viability counter screen (AID 1346981). Further: nearly all actives have a fitted effect of over 30% in size. Further: potency means the concentration at half of the fitted maximal effect. Summed up: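 Fluorescence read-out of live-cell protease activity (CellTiter-Fluor) after 1 hr with reagent. This was measured in the same wells as the caspase-3/7 luminescence, on HepG2 cells exposed to DMSO-dissolved compounds for 16 hr at 37 C.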
Assay [12] deals with Nuclear receptor subfamily 1 group I member 2 (Homo sapiens) (UniProt O75469). As to the kind of experiment: Human pregnane X receptor (PXR) small molecule agonists, qHTS assay (AID 1346982). Further: nearly all actives have a fitted effect of over 35% in size. Summed up:
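HepG2 PXR-Luc reporter line, 5% charcoal-stripped FBS; 5 hr pre-incubation, compound (DMSO) 24 hr at 37 C/5% CO2; ONE-Glo 30 min RT; luminescence read-out.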

Assay [13] shares this target. As to the kind of experiment: CYP3A4 induction through human pregnane X receptor (PXR) by small molecules, qHTS assay (AID 1346984). Further: nearly all actives have a fitted effect of over 40% in size. The procedure, abridged: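 HepG2-derived DPX-2 line carrying PXR plus a CYP3A4-promoter luciferase reporter; cells plated 5 hr, compound-exposed 24 hr at 37C. CYP3A4 activity probed with 3uM (final) Luciferin-IPA for 3hr, then luciferase read after One-Glo.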

The target is the same in assay [14]. Nature of the assay: Human pregnane X receptor (PXR) activation by small molecules, qHTS assay (AID 1346985). Further: nearly all actives have a fitted effect of over 40% in size. Summed up:
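DPX-2 cells (HepG2 co-transfected with a PXR response element and a CYP3A4-promoter luciferase construct) were seeded at 2,000 per well, rested 5 hr at 37C, then exposed to DMSO-dissolved compounds for 24 hr. Activation was read as luciferase luminescence.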

Assay [15] has as its target Cytochrome P450 2D6 (Homo sapiens) (UniProt P10635). As to the kind of experiment: Cytochrome P450 Family 2 Subfamily D Member 6 (CYP2D6) small molecule antagonists: luciferase reporter qHTS assay (AID 1671196). Further: nearly all actives have a fitted effect of over 50% in size. Further: potency means the concentration at half of the fitted maximal effect. The procedure, abridged: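 Luminogenic proluciferin substrate, CYP2D6 enzyme; 10 min RT preincubation with compound, NADPH regeneration system added, 1 h RT. Stop/detection reagent, 20 min RT, luminescence read (RLU). Signal proportional to CYP activity.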

For assay [16], the target named is Cytochrome P450 2C19 (Homo sapiens) (UniProt P33261). Nature of the assay: Cytochrome P450 Family 2 Subfamily C Member 19 (CYP2C19) small molecule antagonists: luciferase reporter qHTS assay (AID 1671197). Further: nearly all actives have a fitted effect of over 65% in size. Further: potency means the concentration at half of the fitted maximal effect. Summed up: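 Enzyme-substrate mix with proluciferin substrate (P450-Glo CYP2C19 system) preincubated with compounds 10 min at room temperature; NADPH regeneration solution added, 37C for 1 h; detection reagent stops reaction, luminescence read after 20 min. Ketoconazole positive control.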
Sequence of Cytochrome P450 2C19 (Homo sapiens) (P33261 whole entry, looked up): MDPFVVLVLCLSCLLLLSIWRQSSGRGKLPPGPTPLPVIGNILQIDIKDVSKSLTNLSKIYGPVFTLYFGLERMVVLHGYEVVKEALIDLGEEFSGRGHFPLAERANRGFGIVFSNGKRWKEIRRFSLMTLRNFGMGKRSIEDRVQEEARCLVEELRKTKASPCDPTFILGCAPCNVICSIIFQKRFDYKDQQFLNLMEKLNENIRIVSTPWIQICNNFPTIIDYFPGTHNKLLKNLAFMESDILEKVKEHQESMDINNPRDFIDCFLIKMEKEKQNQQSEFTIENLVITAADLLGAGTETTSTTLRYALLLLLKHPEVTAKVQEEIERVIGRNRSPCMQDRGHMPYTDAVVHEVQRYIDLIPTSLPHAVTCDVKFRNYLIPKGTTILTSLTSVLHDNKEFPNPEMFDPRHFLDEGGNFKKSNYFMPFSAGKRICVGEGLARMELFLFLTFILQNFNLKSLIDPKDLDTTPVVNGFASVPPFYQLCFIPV
(A reporter such as luciferase makes a cellular process visible.)

Assay [17] has as its target Cytochrome P450 2C9 (Homo sapiens) (UniProt P11712). As to the kind of experiment: Cytochrome P450 Family 2 Subfamily C Member 9 (CYP2C9) small molecule antagonists: luciferase reporter qHTS assay (AID 1671198). Further: nearly all actives have a fitted effect of over 50% in size. Further: potency means the concentration at half of the fitted maximal effect. Summed up:
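CYP2C9 activity was measured with a P450-Glo proluciferin substrate. Enzyme–substrate mix was held with compound for 10 min at room temperature, then NADPH regeneration solution was added for 1 h at 37C. Luciferin product was read as luminescence.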

A short description of assay [18]: Caspase-3/7 induction in HepG2 cells by small molecules, qHTS assay (AID 1346978). Further: nearly all actives have a fitted effect of over 15% in size. The procedure, abridged:
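Wild-type HepG2 cells (2,000/well) were settled 5 h at 37 C, 5% CO2, then exposed to compounds in DMSO for 17 h. Caspase-3/7 activity was read by luminescence 30 min after adding Caspase-Glo 3/7 reagent at room temperature.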

For assay [19], the target named is Thyrotropin-releasing hormone receptor (Homo sapiens) (UniProt P34981). Nature of the assay: qHTS assay to identify small molecule antagonists of the thyrotropin-releasing hormone receptor (TRHR) signaling pathway (AID 1346877; active means well fitted inhibition curve with a large enough effect in the repeat runs, not every such curve was filed as active; further: series mostly up to about 51 µM). Summed up: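 HEK293/TRHR cells, 18 h, 37 °C; Ca2+ dye 2 h; cpd 5 min RT; TRH 1 nM final; fluorescence read 3 min, 1 s intervals; 15 concs, triplicate.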
Sequence of Thyrotropin-releasing hormone receptor (Homo sapiens) (P34981 whole entry, looked up): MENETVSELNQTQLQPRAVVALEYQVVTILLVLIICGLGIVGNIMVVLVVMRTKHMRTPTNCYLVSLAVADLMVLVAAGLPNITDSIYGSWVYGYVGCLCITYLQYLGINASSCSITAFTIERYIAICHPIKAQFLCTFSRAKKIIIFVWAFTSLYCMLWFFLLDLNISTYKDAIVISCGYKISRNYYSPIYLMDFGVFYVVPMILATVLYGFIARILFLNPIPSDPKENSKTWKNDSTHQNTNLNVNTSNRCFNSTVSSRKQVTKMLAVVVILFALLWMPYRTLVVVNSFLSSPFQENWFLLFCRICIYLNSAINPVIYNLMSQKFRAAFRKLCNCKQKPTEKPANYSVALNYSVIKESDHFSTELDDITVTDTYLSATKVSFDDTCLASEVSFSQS

Assay [20] has the same target. As to the kind of experiment: qHTS assay to identify small molecule agonists of the thyrotropin-releasing hormone receptor (TRHR) signaling pathway (AID 1346891; calls by dose curve; further: potency means the concentration at half of the fitted maximal effect;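 on activation: HEK293 cells expressing TRHR with calcium dye readout; series mostly up to about 58 µM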). Summed up:
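Compounds were tested as agonists at 15 concentrations, in triplicate, on TRHR-Hek293 cells; calcium-sensitive dye fluorescence was recorded for 3 min following addition.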

Values joined by “and” are separate entries in the source; they are usually repeats but may differ in a detail not shown here. Identical values can stand only once. Results filed as inconclusive are left out. Where a structure was tested more than once in an assay, its records may differ in their call. Active and inactive are the calls of the source. Unless noted, the call rests on the fitted dose curve; in most records, active means well fitted curve in the direction sought with a large enough effect in the repeat runs; inconclusive means weak or mixed curves; inactive means no such curve, though single readings can be large; an effect the other way counts as inactive or inconclusive.
On the % scale 0 is the no-effect control and ±100 the full control effect.

Sequence of Cytochrome P450 2D6 (Homo sapiens) (P10635 whole entry, looked up): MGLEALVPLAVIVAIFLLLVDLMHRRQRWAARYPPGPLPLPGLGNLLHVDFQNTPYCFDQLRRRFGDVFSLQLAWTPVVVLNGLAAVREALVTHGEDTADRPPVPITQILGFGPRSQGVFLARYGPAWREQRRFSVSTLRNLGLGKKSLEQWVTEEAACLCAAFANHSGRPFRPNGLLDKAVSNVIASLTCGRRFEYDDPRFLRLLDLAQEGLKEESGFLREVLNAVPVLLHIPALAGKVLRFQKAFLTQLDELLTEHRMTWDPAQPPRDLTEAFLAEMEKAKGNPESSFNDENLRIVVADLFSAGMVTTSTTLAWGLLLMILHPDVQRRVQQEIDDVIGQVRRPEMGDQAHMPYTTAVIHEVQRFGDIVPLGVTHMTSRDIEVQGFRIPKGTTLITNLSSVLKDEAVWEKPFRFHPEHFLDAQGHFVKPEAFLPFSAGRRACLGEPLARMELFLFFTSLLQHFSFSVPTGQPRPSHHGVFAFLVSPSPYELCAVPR
Sequence of Nuclear receptor subfamily 1 group I member 2 (Homo sapiens) (O75469 whole entry, looked up): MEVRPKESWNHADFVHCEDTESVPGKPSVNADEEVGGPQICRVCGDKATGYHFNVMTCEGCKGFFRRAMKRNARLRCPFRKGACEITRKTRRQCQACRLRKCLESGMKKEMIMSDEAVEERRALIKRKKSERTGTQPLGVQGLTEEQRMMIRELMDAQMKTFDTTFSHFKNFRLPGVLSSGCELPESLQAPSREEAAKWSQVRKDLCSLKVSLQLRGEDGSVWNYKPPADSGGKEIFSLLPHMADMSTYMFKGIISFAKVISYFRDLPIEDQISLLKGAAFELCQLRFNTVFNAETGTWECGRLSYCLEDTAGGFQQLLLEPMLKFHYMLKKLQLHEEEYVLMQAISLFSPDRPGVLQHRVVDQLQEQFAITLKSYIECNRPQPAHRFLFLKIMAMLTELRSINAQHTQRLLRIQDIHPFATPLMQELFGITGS
Sequence of Cytochrome P450 2C9 (Homo sapiens) (P11712 whole entry, looked up): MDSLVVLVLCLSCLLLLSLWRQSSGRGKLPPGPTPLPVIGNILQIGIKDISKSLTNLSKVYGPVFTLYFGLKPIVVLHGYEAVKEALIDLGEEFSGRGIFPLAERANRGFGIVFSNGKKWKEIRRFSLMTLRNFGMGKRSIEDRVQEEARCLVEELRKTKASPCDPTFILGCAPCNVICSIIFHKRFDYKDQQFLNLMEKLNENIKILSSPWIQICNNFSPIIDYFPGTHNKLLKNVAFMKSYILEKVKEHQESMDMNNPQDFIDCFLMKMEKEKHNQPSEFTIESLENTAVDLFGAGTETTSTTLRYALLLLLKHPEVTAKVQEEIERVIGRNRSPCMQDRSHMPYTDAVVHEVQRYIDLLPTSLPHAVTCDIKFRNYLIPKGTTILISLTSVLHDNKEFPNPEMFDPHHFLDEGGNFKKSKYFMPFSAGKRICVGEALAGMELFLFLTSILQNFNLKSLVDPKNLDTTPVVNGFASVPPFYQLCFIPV

On to `CCc1cccc2c3c([nH]c12)C(CC)(CC(=O)O)OCC3` (centres undefined), for which the Potency entry in assay [1], in [2], in assay [3], in assay [4], in assay [5] and in assay [6] was “inactive” throughout. In addition, the Potency result in assay [8], in assay [9], in [10], in assay [11], in assay [12] and in assay [13] was “inactive” in each case. Besides, the Potency entry in assay [14] is “inactive”. For the same compound, the compound was classed as inactive in assay [7]. Moreover, the Potency in [15] was 20 µM (active) and inactive; in [16], 39.8 µM (active); in assay [17] it was 31.6 µM (active) and 34.7 µM (active).
Turning to `CC1(C)OC(=O)NC1=O`, the Potency result in assay [1], in assay [2], in [3], in [4], in [5] and in [6] was “inactive” throughout. Moreover, the Potency result in assay [8], in assay [9], in assay [10], in assay [11], in assay [15] and in [16] was “inactive” throughout. Moreover, in [17], the Potency result was “inactive”. Moreover, the result in assay [7] was inactive.
In the case of `C1COCCN1`, the Potency result in assay [1], in assay [2], in [3], in assay [4], in assay [5] and in assay [6] was “inactive” in each case. The Potency entry in assay [8], in assay [18], in assay [9], in assay [10], in [11] and in [15] was “inactive” throughout. Further, the Potency result in [16] and in assay [17] was “inactive” in each case. The call in assay [7] was inactive.
As to `C=C[C@H]1CN2CC[C@H]1C[C@H]2[C@H](O)c1ccnc2ccc(OC)cc12`, the Potency entry in assay [1], in [2], in [3], in assay [4], in assay [6] and in [19] was “inactive” throughout. Besides, the Potency entry in [20], in assay [18], in assay [9], in [10], in assay [11] and in [16] was “inactive” each time. Besides, in assay [7], the compound was classed as inactive. The Potency in [8] is 30.6 µM (active).
For `[O-]/[N+](=N\O)c1ccccc1`, the Potency entry in assay [1], in assay [3], in assay [4], in assay [5], in [6] and in assay [19] was “inactive” each time. Also, the Potency entry in assay [20], in assay [8], in [9], in [11] and in assay [15] was “inactive” throughout. Besides, the result in assay [7] was inactive. Further, in assay [16], the Potency was 62.7 µM (active) and 39.9 µM (active).
As to `O=C1OC2(c3ccccc31)c1cc(I)c(O)c(I)c1Oc1c2cc(I)c(O)c1I`, the Potency entry in assay [2], in [3], in [4], in assay [5], in [6] and in [19] was “inactive” throughout. Further, the Potency result in assay [18], in [10] and in assay [12] was “inactive” throughout. Besides, in assay [7], the outcome was inactive. Moreover, the Potency in assay [20] was 19.7 µM (active) [middle of 4 runs]; in assay [8], 7.78 µM (active) [middle of 4 runs]; in assay [9], 10.5 µM (active) [middle of 4 runs]; in assay [11], 13.3 µM (active) [middle of 4 runs]; in [15] it was 28.3 µM (active) and 36 µM (active); in [16], 56.5 µM (active) and 18 µM (active) and 5.43 µM (active).
With `CCCCCCCCCCCCCO`, the Potency entry in assay [2], in assay [3], in assay [4], in assay [5], in assay [6] and in assay [19] was “inactive” throughout. Also, the Potency result in [20], in assay [8], in assay [18], in assay [9], in assay [11] and in [15] was “inactive” each time. In addition, in [7], the compound was called inactive. For the same compound, in assay [16], the Potency was 71.8 µM (active) and 36.9 µM (active).
With `c1ccc2ncccc2c1`, the Potency entry in [2], in [3], in assay [4], in assay [5], in assay [6] and in assay [19] was “inactive” throughout. The Potency entry in [20], in assay [8], in assay [18], in assay [9], in assay [10] and in [11] was “inactive” in each case. For the same compound, the Potency result in assay [12], in [15] and in [16] was “inactive” throughout. For the same compound, the compound was classed as inactive in [7].

For the origin of these results see PubChem BioAssay (Tox21).
